Results filed as inconclusive are left out. Active and inactive are the calls of the source. The calls were made as follows: active = hit-call score of the fitted dose curve at least 0.9, where 1 is the maximum; inconclusive = response in the unintended direction; inactive = score below 0.9.
Assay: CLD_ACTIN_48hr: CellzDirect (CLD) Gene Expression Assay for Baseline Control (Actin) at 48 hours (AID 2283702)
Method: CLD_48hr is a cell-based, multiplexed-readout assay that uses hepatocyte, a human liver primary cell, with measurements taken at 48 hours after chemical dosing in a 96-well plate.CLD_ACTIN_48hr is one of 16 assay component(s) measured or calculated from the CLD_48hr assay. It is designed to make measurements of mRNA induction, a form of inducible reporter, as detected with chemiluminescence signals by Quantitative Nuclease Protection Assay (qNPA) technology.Data from the assay component CLD_ACTIN_48hr was analyzed at the endpoint, CLD_ACTIN_48hr, in the positive analysis fitting direction relative to DMSO as the negative control and baseline of activity. Using a type of inducible reporter, gain-of-signal activity can be used to understand changes in the reporter gene as they relate to the gene ACTA1. Furthermore, this assay endpoint can be referred to as a secondary readout, because this assay has produced multiple assay endpoints where this one serves a background control function. To generalize the intended target to other relatable targets, this assay endpoint is annotated to the background measurement intended target family, where subfamily is baseline control.
Human hepatocyte cultures were treated daily for two consecutive days with fresh dosing solutions containing appropriate concentrations of the 320 ToxCast chemicals (chemical identities were blinded to CellzDirect and other ToxCast collaborators), vehicle control (0.2% DMSO), and positive control inducers as summarized in Table 1. Due to the large number of treatment groups and chemicals examined, the ToxCast chemicals were divided into two groups (spanning two independent cultures of hepatocytes from separate donor preparations (Hu778: ToxCast plates 1 and 2; Hu776: ToxCast plates 3 and 4). Each preparation of human hepatocyte cultures was treated with respective vehicle control, medium only control, set of six positive controls/reference chemicals for the five hepatic receptor pathways, and a subset of eight of the ToxCast chemicals (indoxacarb, pyrithiobac-sodium, norflurazon, cyhalofop-butyl, methomyl, thiram, acetochlor, and propiconazole). These replicate data, coupled with internal replicates designed within the blinded ToxCast chemical library, provided additional data to evaluate interindividual differences between hepatocyte preparations and their potential impact on chemical profiles.Cell morphology and integrity were evaluated using phase-contrast microscopy as an indicator of hepatocyte cell health (Tyson & Green, 1987). Cultures for each treatment group (i.e., media, vehicle [0.2% DMSO], positive control inducers [multiple concentrations], and the ToxCast chemicals [multiple concentrations]) were observed and cell morphology was assessed relative to vehicle control cultures at each harvest time point (0, 6, 24, or 48 h). […] Images were evaluated at the conclusion of the study to assess changes in cell integrity and account for the effects of chemical exposure on uncharacteristic changes in concentration-dependent gene expression profiles. The results from these determinations of apparent cytotoxicity were annotated (yes/no) alongside the corresponding qNPA data for reference.At the conclusion of each treatment period, hepatocyte cultures (96-well) were washed with 1 volume of HBSS, lysed by addition of 25 ul ArrayPlate lysis buffer (HTG, Tucson, AZ), and 70 ul/well of Denaturation Oil, denatured by incubation at 95C for 10 min, and frozen at approximately -70C until analysis by nuclease protection assay (qNPA) (Roberts et al., 2007). For qNPA analysis, cell lysates were thawed at 50C for approximately 30 min, qNPA probes were added, and samples were incubated at 95C for 10 min to begin the detection process by denaturing the target RNA, dissociating the duplexes and secondary structure hybridization. At the conclusion of the hybridization period, S1 nuclease reagent was added to each sample to digest all nonprotected nucleotides at 50C for 60-90 min. […]

| Structure (SMILES) | outcome |
| --- | --- |
| S=C([S-])NCCNC(=S)[S-].[Mn+2] | inactive |
| CC(C)(c1ccc(O)cc1)c1ccc(O)cc1 | inactive |
| CCCN(CCC)C(=O)SCC | inactive |
| COC(=O)c1c(Cl)nn(C)c1S(=O)(=O)NC(=O)Nc1nc(OC)cc(OC)n1 | inactive |
| COC(=O)c1ccc(CNS(C)(=O)=O)cc1S(=O)(=O)NC(=O)Nc1nc(OC)cc(OC)n1 | inactive |
| COC(=O)c1ccccc1S(=O)(=O)NC(=O)Nc1nc(OC(F)F)cc(OC(F)F)n1 | inactive |
| C=CCOC(Cn1ccnc1)c1ccc(Cl)cc1Cl (stereo unspecified) | inactive |
| CCCCOC(=O)C(C)Oc1ccc(Oc2ccc(C(F)(F)F)cn2)cc1 (stereo unspecified) | inactive |
| CCCOC(=O)c1ccc(C(=O)OCCC)nc1 | inactive |
| CCSC(=O)N(CC(C)C)CC(C)C | inactive |
| CCOC(=O)C(C)Oc1ccc(Oc2cnc3cc(Cl)ccc3n2)cc1 (stereo unspecified) | inactive |
| CCC(C)OC(=O)N1CCCCC1CCO (stereo unspecified) | inactive |
| CCC(O)=C1C(=O)CC(C(=O)O)CC1=O (stereo unspecified) | inactive |
| N#CSCSc1nc2ccccc2s1 | inactive |
| CCNc1nc(N)nc(Cl)n1 | inactive |
| CCOC(=O)COc1cc(-n2ncc(C(F)(F)F)c(C)c2=O)c(F)cc1Cl | inactive |

| Structure (SMILES) | outcome |
| --- | --- |
| CCCCCOC(=O)COc1cc(N2C(=O)C3=C(CCCC3)C2=O)c(F)cc1Cl | inactive |
| COCCO | inactive |
| CC1(C)C(C=C(Cl)Cl)C1C(=O)OCc1cccc(Oc2ccccc2)c1 (stereo unspecified) | inactive |
| CSC(=O)c1cccc2nnsc12 | inactive |
| C#CCOC(=O)[C@@H](C)Oc1ccc(Oc2ncc(Cl)cc2F)cc1 | inactive |
| CCOC(=O)C(C)Oc1ccc(Oc2nc3ccc(Cl)cc3o2)cc1 (stereo unspecified) | inactive |
| COc1c(Cl)ccc(Cl)c1C(=O)O | inactive |
| OB(O)O | inactive |
| COC(=O)c1ccccc1C(=O)O | inactive |
| COC(=O)c1ccc(I)cc1S(=O)(=O)NC(=O)Nc1nc(C)nc(OC)n1 | inactive |
| Cc1nn(C)c(Oc2ccccc2)c1C=NOCc1ccc(C(=O)OC(C)(C)C)cc1 | inactive |
| CCOC(=O)[C@H](C)Oc1ccc(Oc2nc3ccc(Cl)cc3o2)cc1 | inactive |
| Oc1ccc(C(c2ccc(O)cc2)C(Cl)(Cl)Cl)cc1 | inactive |
| O=C(O)C1(C(=O)Nc2ccc(Cl)cc2Cl)CC1 | inactive |
| CCCOC(=O)NCCCN(C)C | inactive |

Source: PubChem BioAssay (EPA / NIEHS)
